# Laboratory results as given in ChEMBL document CHEMBL3988442, “University of Dundee, Small-Polar-MMV Screening Library” (2021).
# Screen size: about 85,000 compounds; about 440 (0.52%) showed an effect of 50% or more. Shown is part of a subset that was picked to be rich in strong results.
# Experiment: In vitro enzyme assay to detect hydrolysis of chlorophenol red-beta-D-[…] directly proportional to the number of Toxoplasma stably expressing beta-galactosidase
# Type: functional, organism-based, Toxoplasma gondii
# Set-up: scale not given: in the data most compounds retested in dose-response had high values
SMILES,Percent Effect (50 µM) [%],Percent Effect (10 µM) [%]
O=C(NCc1ccc2c(c1)OCO2)Nc1nccs1,-9.702,–
Clc1ccc(CSc2cnn[nH]2)s1,-14.75,–
CCCn1ncc(-c2ccnc(N[C@@H]3C[C@@H]4CC[C@H]3C4)n2)c1C,–,55.29
O=C(Nc1nncs1)c1cccc(O)c1,-14.91,–
COc1cc2cc(C(=O)NC(C)C(=O)O)n(C)c2c(OC)c1OC (configuration not stated),–,17.43
Cc1ccc(C(=O)NCC(C)(C)N(C)C)cn1,-0.683,–
CCn1nc(C)c2nc(C(C)C)nc(NCCCO)c21,–,1.913
NC(=O)c1cccc(CN2CCc3c(ncn3C3CC3)C2)c1,–,83.44
Cc1nn(CCO)c(NC(C)c2nccs2)c1C (configuration not stated),-2.968,–
CC(CN)C(=O)Nc1cn[nH]c1 (configuration not stated),55.25,–
Cc1nn(C)c2c(N3CCN(C)CC3)nc(C3CC3)nc12,–,7.951
O=C(CC1CSCCN1)NCCc1ccc(F)cc1F (configuration not stated),0.8144,–
Cc1nc(CC(=O)NCCN2CCNC2=O)c(C)s1,-2.42,–
CC(C)C(O)CCNS(=O)(=O)c1ccccc1 (configuration not stated),62.33,–
NCc1ccc(CO)cc1,0.7244,–
Cc1nn(C)cc1C(=O)N1CCOC2(CCCC2)C1,5.531,–
CC(=O)N1CCN(c2ncnc3cc4c(cc23)OCCO4)CC1,–,56.5
CCC(C)Oc1ccc(CNCCc2c[nH]cn2)cc1Cl (configuration not stated),–,81.15
O=C(Cn1cc(Br)cn1)N1N=CCC1(O)C(F)(F)F (configuration not stated),-25.92,–
Cc1cc(-c2nc(-c3cccc(CN4CCOCC4)c3)no2)no1,–,8.772
Cc1nc(N2CCN(C(=O)c3ccccc3)CC2)c2c(n1)c(C)nn2C,–,-7.412
CCc1nccn1CCCNC(=O)Cc1nonc1C,3.782,–
CCn1c(NCc2ccco2)nc2c(C)nn(C)c2c1=O,–,8.368
Cc1ccc(C(=O)Nc2cc(C(C)C)n[nH]2)cn1,–,-1.588
N#CCC(=O)Nc1ccccc1I,0.5556,–
NS(=O)(=O)CC1CCN(C(=O)Nc2ccccc2)CC1,13.92,–

SMILES,Percent Effect (50 µM) [%],Percent Effect (10 µM) [%]
Cc1c(-c2cc(C(F)(F)F)nc(N3CCC(N)CC3)n2)cnn1C,–,84.58
COC[C@@H]1CCC[C@]12CN(Cc1ccco1)CCO2.O=C(O)C(F)(F)F,–,-8.533
CC1Cc2ccccc2N1C(=O)c1ccccn1 (configuration not stated),2.942,–
CN(C)C(=O)N1CC2(CCOCC2)c2cc(NS(=O)(=O)C3CC3)ccc21,–,-3.564
O=C(Nc1ccncc1)NC1CCN(c2ccccc2OC(F)F)C1 (configuration not stated),–,74.41
CCN(CC)C(=O)CN(C)C(=O)Cc1cccc(F)c1,1.744,–
CC(=O)NCCCS(=O)(=O)c1ccc(C)cn1,-5.9,–
NC(=O)c1ccc(OCC(=O)c2ccccc2F)cc1,-5.248,–
OCc1cnc2c(F)cccc2c1,-7.989,–
CC(=O)Nc1ncc(S(=O)(=O)N2CCN(C3CCCCC3)CC2)s1,–,-4.699
Cc1ccc(-c2[nH]c3ccccc3c2C(=O)O)c(C)c1,–,-0.6823
O=C1NCCN1CCNc1cc(C2CC(O)C2)ncn1 (configuration not stated),17.22,–
CCN(CC)CCNc1nc(C(C)C)nc2c(C)nn(CC)c12,–,58.79
Cc1n[nH]c(SCC(=O)NC2CCCCC2)n1,32.19,–
CCNC(=O)C1CCN(C(=O)Cc2cccc(O)c2)C1 (configuration not stated),-5.389,–
COCC1CCN(Cc2ccc(NC(C)=O)cc2)C1 (configuration not stated),-11.02,–
CC(C)NC(=O)C1CN(C(=O)CCc2ccccc2)CC12CCOCC2 (configuration not stated),–,56.76
COc1cccc(NC(=O)Nc2ccc3c(c2)CC(=O)N3)c1,–,14.2
CN(C)C(=O)c1ccc(Oc2ncccn2)cc1,-3.725,–
CC(C)Nc1cc(-c2c[nH]nc2C2CCN(C(=O)C3CCC3)C2)ccn1 (configuration not stated),–,95.4
COc1ccc(CCNC(=O)NCCCC(N)=O)cc1,98.98,–
Cc1cnc(NCC(O)CN2CCCCC2)nc1 (configuration not stated),-5.965,–
CC1(C)CNC(=O)c2nc(CCN3CCCC3)[nH]c2C1,-0.3782,–
OCc1nnc2n1N=C(c1ccc(Cl)cc1)CS2,-7.844,–
CNCc1ccc(N(C)C)nc1,-20.16,–
CCn1cc(NC(=O)c2cc(C)nc(N3CCOCC3)n2)cn1,–,48.82

SMILES,Percent Effect (50 µM) [%],Percent Effect (10 µM) [%]
Cc1nc(NCc2cccnc2)c2c(n1)c(C)nn2C,–,-7.547
CCn1nc(C)c2nc(C)nc(NCCCn3cccn3)c21,–,20.67
COC(=O)c1cnc(C)c(OC)c1,-7.167,–
Cc1ccc(CN(CCCn2ccnc2)Cc2cnn(C)c2)s1.O=C(O)CC(O)(CC(=O)O)C(=O)O,–,-58.36
Cc1ccc(CN(CCCn2ccnc2)Cc2c[nH]nc2C(C)(C)C)s1.O=C(O)CC(O)(CC(=O)O)C(=O)O,–,-5.969
Cc1cc(C(=O)N2CCN(c3nc4c(C(C)C)cccc4s3)CC2)no1,–,14.68
O=C1COc2ccc(NC(=O)c3ccccc3)cc2N1,3.882,–
COC(=O)C(C)SCc1noc(C2CC2)n1 (configuration not stated),1.688,–
Clc1ccccc1C1(c2ccnc(C3CCCC3)n2)CCNCC1,–,92.51
O=C(c1ccc2c(c1)OCO2)N1CCCC(n2cccn2)C1 (configuration not stated),–,8.443
COc1ccc2[nH]c(N3CCOCC3)nc2c1,4.618,–
CC(C)NC(=O)C1CN(C(=O)NCc2ccccc2)CC12CCOCC2 (configuration not stated),–,-9.471
CN(Cc1ccc2c(c1)OCCO2)Cc1nnnn1-c1ccccc1,–,-19.55
CC(=O)c1ccc(C(=O)NCCCOC(C)c2ccccc2)s1 (configuration not stated),–,-2.061
CC(C)(C)NC(=O)CNC(C)(C)c1nccs1,-6.241,–
CCc1cc(=O)[nH]c(-n2nc(C3CC3)cc2NC(=O)C2CC2)n1,–,96.09
Nc1cc(-c2cccnc2)on1,-0.8399,–
CC1CCN(c2ncc3c(n2)CN(c2ccc(F)cc2)C3=O)CC1,–,19.77
CNc1cccc2cccnc12,-1.4,–
COc1ccc(C2NC(=O)c3cccnc3N2)cc1F (configuration not stated),6.983,–
CC(O)CN1CCN(Cc2cccc(C(=O)N3CCCCC3)c2)CC1 (configuration not stated),–,67.87
CCc1nc(C(=O)N2CCOCC2CC(=O)c2ccccc2)c[nH]1 (configuration not stated),–,0.2818
CC(C(=O)N1CCCC1)N1CCN(c2nc[nH]n2)CC1 (configuration not stated),16.6,–
COCCNC(=O)c1cc2cc(C)ccc2n1C,2.035,–
O=C(NC1CC1)C1CCCN1c1ccc2nnnn2n1 (configuration not stated),14.68,–
